LmPK inh: LmPK (Leishmania mexicana) enzyme inhibition. hit rate 0.37% among 290,000. purified LmPK, Kinase-Glo ATP luminescence, 1 h. Q27686. Potency, µM (doses to about 57.5 µM), for inactives: top-dose activity change, negative = inhibition, usual class: inhibitors
Target sequence (Q27686 whole entry, looked up): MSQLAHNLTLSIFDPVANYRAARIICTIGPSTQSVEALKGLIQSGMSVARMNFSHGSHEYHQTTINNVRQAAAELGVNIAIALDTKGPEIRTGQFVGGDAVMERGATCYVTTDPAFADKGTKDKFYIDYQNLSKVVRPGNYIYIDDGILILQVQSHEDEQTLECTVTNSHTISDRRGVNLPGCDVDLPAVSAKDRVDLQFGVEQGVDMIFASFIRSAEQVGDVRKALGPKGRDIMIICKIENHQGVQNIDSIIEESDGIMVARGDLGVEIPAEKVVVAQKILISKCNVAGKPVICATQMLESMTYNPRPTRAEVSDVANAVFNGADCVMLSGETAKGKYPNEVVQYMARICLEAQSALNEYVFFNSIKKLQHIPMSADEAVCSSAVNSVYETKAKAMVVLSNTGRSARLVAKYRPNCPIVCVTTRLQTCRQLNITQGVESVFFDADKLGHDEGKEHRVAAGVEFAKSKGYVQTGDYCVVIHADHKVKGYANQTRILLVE
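ATP generated from ADP (0.1 mM) and PEP (0.5 mM) by 0.1 nM LmPK over 1 h at room temperature (pH 7.2 imidazole buffer) was detected by coupled luciferase luminescence. Values were normalized to uninhibited and no-enzyme wells.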
Vaccinia Venus: vaccinia inhibition (Venus reporter); hit rate 0.46% among 330,000; Potency, µM (titrated, usually from 36.5 µM), for inactives: at the highest dose activity change, negative = inhibition, most hits filed as inhibitors; Vaccinia virus Venus reporter expression, fluorescence; calls by dose curve; tested in A549 cells; also: nearly all actives have a fitted effect of over 30% in size
RE007 growth inh: less growth of the S. pombe RE007 Vpr strain; S. pombe RE007 Vpr strain, BacTiter-Glo ATP luminescence, 24 h; Potency, µM (top dose mostly 92.2 µM), for the others: at the top dose activity change, negative = less growth, actives largely listed as inhibitors; hit rate 0.21% among 360,000; AID 651644; active = well fitted falling curve with a large enough effect; inconclusive = small, poorly fitted or top-dose-only effect; inactive = no such curve, though single readings can be large or run the other way; also: nearly all actives have a fitted effect of over 50% in size
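Fission yeast strain RE007, carrying one chromosomally integrated HIV-1 vpr copy, was seeded at OD 0.01 in PMG+AL medium with 23 nL pinned compound. After 24 h at 30 °C and 99% humidity, viability was read by BacTiter-Glo luminescence.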
AMA1-RON2 inh: inhibitors of Plasmodium falciparum AMA1-RON2 interaction | AlphaScreen AMA1-biotinylated RON2 peptide binding | Potency, µM (top dose mostly 58.2 µM), for the others: at the highest dose activity change, negative = inhibition, most hits filed as inhibitors | hit rate 0.2% among 360,000;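 also: 0% = vehicle wells and -100% = peptide control; nearly all actives have a fitted effect of over 45% in size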
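AMA1 (3D7) with his tag at 25 nM final met compounds first, then biotinylated RON2 peptide at 25 nM; detection used donor plus acceptor beads, 10 µg/mL apiece, read by AlphaScreen after 30 min at room temperature.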
Vaccinia mCherry: vaccinia inhibition (mCherry reporter) | Vaccinia virus mCherry reporter infection, fluorescence | Potency, µM (doses to about 36.5 µM), inactives show at the highest dose activity change, negative = inhibition, most hits filed as inhibitors | hit rate 0.63% among 310,000 | AID 720579; calls by dose curve; tested in A549 cells; also: nearly all actives have a fitted effect of over 35% in size
TbPYK inhibitor: T. brucei pyruvate kinase inhibition. Q57TT1. TbPYK enzyme, Kinase-Glo Plus ATP luminescence, 45 min. Potency, µM (highest dose often 76.8 µM), without a hit: top-dose activity, negative = inhibition, actives largely listed as inhibitors. hit rate 0.12% among 410,000; also: nearly all actives have a fitted effect of over 50% in size
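Luminescent Kinase-Glo Plus end-point after 45 min room-temperature reaction of T. brucei pyruvate kinase started with 130 uM ADP (final). Buffer TEA 50 mM pH 7.2 with KCl, MgCl2, BSA, Tween-20; titration-based qHTS with fitted concentration-effect curves.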
* hit, by the source's call; i = inactive; ? = inconclusive; / = not tested or not shown; [ ] = another dose, or the depositor's remark. A selection: hits, their analogues and other compounds. The true share with any hit is near 1.3%. Unless noted, calls follow the shape of the dose curve; as a rule, active = well fitted curve in the direction sought with a large enough effect; inconclusive = small, poorly fitted or top-dose-only effect, or another doubt; inactive = no such curve, though single readings can be large; an effect the other way counts as inactive or inconclusive. Unless noted, % is scaled to controls: 0 for no effect and ±100 for the full control effect; potency is read from the fitted curve at half-maximal effect.

SMILES | LmPK inh | Vaccinia Venus | RE007 growth inh | AMA1-RON2 inh | Vaccinia mCherry | TbPYK inhibitor
OC1CCN(Cc2ccc3c(c2)CN(Cc2ccc(Oc4ncccn4)cc2)CCO3)CC1 | / | -16% | / | / | i | /
C=CC[n+]1cccc2cc(Br)ccc21 | / | -26% | / | / | -18% | /
Cn1cccc1/C=N/N1CCN(Cc2cccc3ccccc23)CC1 | -8% | -12% | -5% | 20µM* | i | ?
CCN(C(=O)CSc1nc2ccccc2nc1Cc1ccc(F)cc1)c1cccc(C)c1 | / | -9% | / | / | -7% | 4%
C=C1C(=O)O[C@@H]2C[C@@H](C)[C@@H]3C=CC(=O)[C@@]3(C)[C@@H](OC(C)=O)[C@H]12 | 3% | 7.9µM* | -4% | 2% | 11µM* | -6%
Oc1c(Cl)cc(CN2CCOCC2)c2cccnc12 | / | / | ? | -78% | / | -4%
O=[N+]([O-])c1cc(Cl)c2cccnc2c1O | 1% | ? | ? | ? | 28µM* | -4%
CC(=O)Nc1cc(C(=O)N2CCSCC2)cc2ncn(CCc3ccccn3)c12 | / | 2% | / | / | -14% | /
O=C(Nc1ccccc1N1CCCCC1)c1ccc([N+](=O)[O-])o1 | / | ? | 1% | ? | 13µM* | 0%
Clc1ccc(-n2cccc2CN2CCOc3ccc(CN4CCOCC4)cc3C2)nc1 | / | -14% | / | / | i | /
COc1ccc(C=CC(=O)c2ccc(OC)c(OC)c2)cc1O | / | 10µM* | -16% | -9% | ? | -9%
Cn1cnc([N+](=O)[O-])c1Sc1nc2ccccc2[nH]1 | 1% | -24% | 2% | 8% | ? | -2%
CC(C)C(=O)NCC1CCC2(CCN(Cc3ccc(-c4ccccc4Cl)o3)CC2)O1 (centres undefined) | / | -23% | / | / | -24% | /
COC(=O)C1CCCCN1Cc1ccc2c(c1)CN(Cc1cnn(-c3ccccc3)c1)CCO2 (centres undefined) | / | -6% | / | / | -7% | /
COc1ccc(-c2nc3c(c(=O)[nH]c(=O)n3Cc3ccccc3)n2CCO)cc1 | -11% | -25% | 21% | 4% | ? | 0%
NCC12CC3CC(C1)CC(c1ccc(Cl)cc1)(C3)C2 | -1% | 13µM* | 3% | 3% | ? | -2%
C=CCC[C@H](Cc1ccc(F)cc1)C(=O)OC[C@@H](Cc1c[nH]c2ccccc12)NC(=O)[C@H](CC=C)CC(=O)NCCO | / | ? | 8% | -14% | ? | -6%
COc1ccc(C(=O)C(CCC(CNC(C)(C)C)C(=O)c2ccc(OC)cc2)CNC(C)(C)C)cc1 (centres undefined) | 3% | 11µM* | 12% | 0% | 13µM* | -1%
C[C@@H]1[C@H](c2ccccc2)OCCS(=O)(=O)N1Cc1ccccc1F | / | -21% | / | / | -27% | /
COc1ccc2c(c1)sc1nc(-c3ccccc3)cn12 | 13µM* | -27% | ? | -14% | -19% | ?
CCS(=O)(=O)NCc1c(C)ncc2c1CCN(C(=O)c1csc(-c3cccs3)n1)C2 | / | 0% | / | / | -5% | /
Cc1c(C(=O)NCCc2cccnc2)cnn1-c1ncc2c(n1)-c1ccccc1CC2 | / | -25% | / | / | ? | /
CC(=O)OC1CCC2(C)C(CCC3C4CC=C(C(C)=O)C4(C)OC(=O)CC32)C1 (centres undefined) | / | 11µM* | ? | 19% | ? | 1%
CC(C)c1ccc(/C=C(\c2nc3ccccc3[nH]2)S(=O)(=O)c2ccccc2)cc1 | 5% | 10µM* | -5% | -22% | 8.9µM* | -11%
CN1CCN(c2ccc(CNC(=O)c3cccc4c(-c5ccc(F)c(F)c5)coc34)cc2)CC1 | / | ? | -17% | 14µM* | ? | -9%
CCN(Cc1ccncc1)Cc1ccc2c(c1)CN(C(=O)c1ccccc1-n1cccn1)CCO2 | / | 0% | / | / | -6% | /
CC(C)CC(=NNC(=O)c1ccncc1)c1cc(Cl)ccc1O | / | ? | -1% | 67% | 5.6µM* | -7%
c1ccc(Cc2nc3ccccc3[nH]2)cc1 | -5% | -11% | -2%[18.4 µM] | 19% | i | 3%
CC(=O)Nc1sc(N/N=C\c2ccccc2Cl)nc1-c1cccs1 | -1% | ? | -21% | -23% | 11µM* | 1%
COCC(=O)Nc1cc(C(=O)N2CCSCC2)cc2nc(-c3ccccc3)n(C)c12 | / | -12% | / | / | 0% | /
